From PubChem BioAssay (NCATS)
Inconclusive results are not listed. The source made the active and inactive calls. Calls follow the shape of the dose curve; as a rule, active = well fitted cell-killing curve with a large enough effect; inconclusive = small, poorly fitted or top-dose-only effect; inactive = no such curve, though single readings can be large or run the other way.

test: qHTS of pediatric cancer cell lines to identify multiple opportunities for drug repurposing: Primary screen for Rh41 cells (AID 1347108); details: Rh41 rhabdomyosarcoma viability, CellTiter-Glo luminescence, 48 h; series mostly up to 46 µM; also: nearly all actives have a fitted effect of over 70% in size
Procedure, shortened: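 Phenotypic viability qHTS, 48 h compound exposure, CellTiter-Glo luminescence read-out; multi-concentration dosing so that potency and efficacy derive directly from the primary screen's curves.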
Potency is read from the fitted curve at half-maximal effect.

| Compound | Potency |
| --- | --- |
| CN(C1CCc2c(c3ccccc3n2CC(=O)O)C1)S(=O)(=O)c1ccc(F)cc1 (stereo not given) | 3.72 µM (active) |
| Cc1cn2cc(C(=O)N(C)CCO)cc(N[C@@H]3CCOc4cccc(C)c43)c2n1 | inactive |
| CC1(C)CC(=O)c2c(C(F)(F)F)nn(-c3ccc(C(N)=O)c(NC4CCC(OC(=O)CN)CC4)c3)c2C1 (stereo not given) | 0.372 µM (active) |
| COCCOc1ccc2c(c1)ncn2-c1ccc2cccc(N3CCC(N)CC3)c2n1 | 23.5 µM (active) |
| COc1cc(C(=O)N2CCC(N3CCN(C)CC3)CC2)ccc1Nc1ncc2c(n1)N(C)c1ccccc1C(=O)N2C | 9.35 µM (active) |
| N#CCNC(=O)c1ccc(-c2ccnc(Nc3ccc(N4CCOCC4)cc3)n2)cc1 | 18.7 µM (active) |
| O=C(NCCCNc1nc(Nc2cccc(NC(=O)N3CCCC3)c2)ncc1I)c1cccs1 | 18.7 µM (active) |
| O=C(O)c1ccc2c(c1)nc(Nc1cccc(Cl)c1)c1ccncc12 | 14.8 µM (active) |
| CC(=O)SC[C@@H](C)C(=O)N1CCC[C@H]1C(=O)N[C@@H](Cc1ccccc1)C(=O)O | inactive |
| c1cc(-c2cnn3cc(-c4ccc(OCCN5CCCCC5)cc4)cnc23)ccn1 | 9.35 µM (active) |
| Cc1cc(Nc2nc(N[C@@H](C)c3ccc(F)cc3)c(C#N)cc2F)n[nH]1 | 5.9 µM (active) |
| CNC(=O)c1cc(Oc2ccc(NC(=O)Nc3cc(C(C)(C)C)nn3-c3ccc4ncccc4c3)c(F)c2)ccn1 | 23.5 µM (active) |
| C[C@H]1C[C@@H]2[C@@H]([C@@H](O)C[C@@]3(C)[C@H]2CC[C@]3(O)C(=O)CO)[C@@]2(C)C=CC(=O)C=C12 | inactive |
| COc1ccc(C(=O)CC2(O)C(=O)Nc3c(Cl)ccc(Cl)c32)cc1 (stereo not given) | 3.72 µM (active) |
| O=C1CCC[C@@H]2[C@H]3CCC[N+]4([O-])CCC[C@@H](CN12)[C@@H]34 (stereo not given in full) | inactive |
| O=C(O)C1(Cc2cccc(Nc3nccs3)n2)CCC(Oc2cccc(Cl)c2F)CC1 (stereo not given) | inactive |
| CNC(=O)c1ccc(-c2cnc3ncc(Cc4ccc5ncccc5c4)n3n2)cc1F | inactive |
| CC1(O)CC(c2nc(-c3ccc4ccc(-c5ccccc5)nc4c3)c3c(N)nccn23)C1 (stereo not given) | 0.935 µM (active) |

| Compound | Potency |
| --- | --- |
| Nc1cccc(-c2cc3c(Oc4cccc(O)c4)ncnc3[nH]2)c1 | 5.9 µM (active) |
| Nc1ncnc2c1c(-c1cccc(OCc3ccccc3)c1)cn2C1CC(CN2CCCC2)C1 (stereo not given) | 1.87 µM (active) |
| CC(C)c1ccccc1Cc1cc(C(=O)Nc2ccc(S(=O)(=O)c3ccccc3C(C)(C)C)cc2)c(O)c(O)c1O | 18.7 µM (active) |
| O=c1c2ccccc2nc2n1CCc1c-2[nH]c2ccccc12 | inactive |
| c1ccc2c(CCNc3ccc(Nc4ccncc4)cc3)c[nH]c2c1 | 18.7 µM (active) |
| Nc1nccc(Oc2ccc(NC(=O)c3c[nH]cc(-c4ccc(F)cc4)c3=O)cc2F)c1Cl | 18.7 µM (active) |
| CCN(CC)CCCCNc1ncc2cc(-c3cc(OC)cc(OC)c3)c(NC(=O)NC(C)(C)C)nc2n1 | 11.8 µM (active) |
| CCOC(=O)C1=C(C)NC2=C(C(=O)CC(C)(C)C2)C1c1ccc(-c2ccccc2)cc1 (stereo not given) | 18.7 µM (active) |
| CCN(CC)CCNC(=O)c1ccc2nc(-c3ccccc3)c(-c3ccc(CN4CCC(n5c(=O)[nH]c6ccccc65)CC4)cc3)nc2c1 | 10.5 µM (active) |
| COc1cc(C)c(Sc2cnc(NC(=O)c3ccc(CNC(C)C(C)C)cc3)s2)cc1C(=O)N1CCN(C(C)=O)CC1 (stereo not given) | 2.64 µM (active) |
| Cc1cc(CN2CCN(c3c(Br)cnc4nc(-c5ccc(N6CCN(C)CC6)cc5)[nH]c34)CC2)no1 | 5.9 µM (active) |
| O=C(O)CCCc1c[nH]c2ccccc12 | inactive |
| C=C1C(=CC=C2CCCC3(C)[C@@H]([C@H](C)C=CC=CC(O)(CC)CC)CC[C@@H]23)C[C@@H](O)C[C@@H]1O (stereo not given in full) | 18.7 µM (active) |
| OCc1ccc(-c2ccc(-c3ccc(CO)s3)o2)s1 | 7.43 µM (active) |
| CS(=O)(=O)c1ccc(-c2cnc(N)c(C(=O)Nc3ccccc3)n2)cc1 | inactive |
| NC1(Cc2ccc(Cl)cc2)CCN(c2ncnc3[nH]ccc23)CC1 | 3.32 µM (active) |
| CCc1cc2c(cc1N1CCC(N3CCOCC3)CC1)C(C)(C)c1[nH]c3cc(C#N)ccc3c1C2=O | inactive |
